Assay outcomes: PubChem BioAssay, National Center for Advancing Translational Sciences (NCATS)
HCV inh: blocks hepatitis C virus; Huh7.5.1 HCVcc-Cre infection, luciferase reporter, 44 h; AID 651820; Potency, µM (series often up to 41.8 µM), inactives show top-dose activity change, negative = inhibition, most hits filed as inhibitors; 3.4% of 340,000 active; active means well fitted inhibition curve with a large enough effect; inconclusive means small, poorly fitted or top-dose-only effect, or another doubt; inactive means no such curve, though single readings can be large or run the other way; further: potency means the concentration at half of the fitted maximal effect
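Reporter virus HCVcc-Cre (~0.5 moi) infects cells exposed to compound; seeding density 1,000 cells/well with 4 h settling beforehand. Luminescence, 15 sec read, taken 44 h post-infection following a 15 min RT substrate incubation.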
MARV entry inh: blocks Marburg virus binding to or entry into cells | Marburg virus pseudotyped entry inhibition, cell reporter | Potency, µM (series often up to 37.8 µM), for inactives: top-dose activity change, negative = inhibition, usual class: inhibitors | 1.8% of 300,000 active; calls by dose curve; tested in HEK293 cells; further: potency means the concentration at half of the fitted maximal effect
HCMV inh: blocks human cytomegalovirus replication. activity change, negative = inhibition, % at 57.5 µM. 4.5% of 410,000 active. HFF cells, HCMV-luciferase reporter, 72 h; stronger effect = lower value. AID 1259415; in the data active means activity change below about -60%; inconclusive means no clear call, values can overlap the other calls; inactive means above about -39%
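Two-dose cell screen: HFF monolayers treated with compounds and infected with luciferase-expressing HCMV at 1 PFU/cell, 72 h at 37C, then lysed for luciferase measurement.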
LASV entry inh: inhibitors of Lassa virus binding or cell entry | AID 540256 | 1.2% of 300,000 active | Potency, µM (highest dose often 37.9 µM), for inactives: at the top dose activity change, negative = inhibition, hits mostly inhibitors | Lassa virus pseudotype entry inhibition, cell reporter; calls by dose curve; tested in HEK293 cells; further: potency means the concentration at half of the fitted maximal effect; nearly all actives have a fitted effect of over 50% in size
FMDV inh: antivirals against foot and mouth disease virus | FMDV antiviral cell-based qHTS | Potency, µM (top dose mostly 57.9 µM), for the others: at the top dose activity change, negative = inhibition, usual class: inhibitors | 1.2% of 410,000 active; calls by dose curve; tested in HEK293T cells; further: read-out not given here; potency means the concentration at half of the fitted maximal effect; nearly all actives have a fitted effect of over 45% in size
Active calls of the source: *; u = inconclusive; x = no result given; [ ] = remark or other dose. The list is not random: actives were taken first. Their share in the collection is about 7.9%. On the % scale 0 is the no-effect control and ±100 the full control effect.

SMILES	HCV inh	MARV entry inh	HCMV inh	LASV entry inh	FMDV inh
Cc1ccc(-n2nc3c(=O)n(CCCC(=O)NCCN4CCN(C)CC4)nc(C)c3c2C)cc1	16.2%	22.0%[46.1 µM]	u	18.5%[46.1 µM]	-5.2%
Cc1ccc(-c2nn(-c3ccccc3)cc2C2CC(c3ccccc3)=NN2C(=O)CCC(=O)O)cc1 (configuration not stated)	18.0%	5.8%[46.1 µM]	-37.6	u	-9.4%
CCN1C(=O)C(c2nnnn2-c2c(C)cccc2C)N(CCc2ccccc2)C1=O (configuration not stated)	x	x	-7.6	x	x
COc1cccc(OC)c1OCCNCC1CSc2ccccc2O1 (configuration not stated)	u	25.9µM*	u	u	-24.9%
CCc1ccc(-n2nc(CO)c(C(=O)NCCOC)n2)cc1	x	-10.6%[46.1 µM]	59.4	0.7%[46.1 µM]	13.2%
CCOc1cccc2sc(N(CCN(C)C)C(=O)c3cc4ccccc4cc3OC)nc12	14.1µM*	x	-39.0	x	-13.4%
C[C@@H]1CN([C@H](C)CO)S(=O)(=O)c2ccc(C#Cc3cccc(F)c3)cc2O[C@@H]1CN(C)C(=O)CN1CCOCC1	x	x	-17.0	x	46.3%
S=C(NCCCN1CCN(CCCNC(=S)NC2CCCCC2)CC1)NC1CCCCC1	u	u	7.3	-15.1%[46.1 µM]	-2.3%
COc1ccc(N(C(=O)c2cccc(C)c2)S(=O)(=O)c2ccc3c(c2)n(C)c(=O)n3C)cc1	x	-26.8%[46.1 µM]	13.6	u	0.0282µM*
Cc1oc2ccc(O)cc2c1C(=O)c1ccc([N+](=O)[O-])cc1	-6.8%	-9.7%	-15.7	-11.1%	35.5µM*
CCCc1c(C)nc2ccccc2c1SCCC#N	u	-10.6%	-85.4*	2.9%	-28.1%
CCC1=Nc2cc(C(=O)NCC3CCCO3)ccc2Sc2ccc(Cl)cc21 (configuration not stated)	u	x	0.0	x	2.7%
O=C(O)CC(c1cccc(O)c1)N1Cc2ccccc2C1=O (configuration not stated)	7.8%	x	19.5	x	1.1%
O=S(=O)(Nc1cccc(-c2nc3cccnc3s2)c1)c1ccc2c(c1)OCCO2	u	x	-63.6*	x	42.6%
O=C1/C(=C/c2ccc([N+](=O)[O-])cc2)C=C(c2ccccc2)N1c1ccccc1	3.4%	1.6%	-20.9	2.9%	x
COc1ccc(NC(=O)C(=O)NCCc2ccccc2)cc1OC	x	4.4%[46.1 µM]	-63.7*	17.9%[46.1 µM]	-16.1%
CC(C)C(=O)NCC1CCC2(CCN(Cc3ccc(-c4ccccc4Cl)o3)CC2)O1 (configuration not stated)	x	x	x	x	-0.8%
COC(=O)C1=C(C)NC(=S)NC1c1ccc(OCC(=O)N2CCCCC2)c(OC)c1 (configuration not stated)	15.8%	u	-62.8*	2.5%	-5.8%
Cc1ccc(CN2C(=O)N/C(=C\c3ccc(N4CCOCC4)cc3)C2=O)cc1	12.6%	8.2%	-7.3	0.0461µM*	-13.0%
CCOC(=O)C1=C(Nc2ccc(OC)cc2)OCC1=O	18.0%	23.2%	9.4	15.1%	6.9%
Cc1ccc(NC(=O)C(=O)Nc2ccc(C)cn2)nc1	8.2%	u	38.1	-0.8%[46.1 µM]	19.1%
CCN1C(=O)NC(CCc2ccccc2)C(C(=O)OC)=C1C (configuration not stated)	x	16.7%[14.2 µM]	x	x	x
CCOCCCNCc1cc(Br)ccc1OCc1ccccc1	u	u	-33.5	-24.6%	-1.7%
CN(C)CCCN1C(=O)c2cccc3cccc(c23)C1=O	u	u	-63.9*	-18.2%	-10.5%
Cc1ccc(NCC(=O)N/N=C/c2ccc(C(=O)O)cc2)cc1	3.4%	x	24.7	x	3.5%
SMILES	HCV inh	MARV entry inh	HCMV inh	LASV entry inh	FMDV inh
Cc1cccc(CCNC(=O)Cc2ccc(NC3=NC4CS(=O)(=O)CC4S3)cc2)c1 (configuration not stated)	16.6%	x	8.0	x	-0.6%
CN1C(=O)CSc2ccc(NC(=O)NCc3cccnc3)cc21	u	-15.6%	-60.9*	-0.4%	x
CCCCCCN1C(=O)CC[C@@]23C1=NC(C(=O)OC)=C(C(=O)OC)[C@@H]2N(Cc1ccccc1)c1ccccc13	x	-28.3%[14.2 µM]	x	x	x
O=C(NCCc1ccc(Cl)cc1)c1ccc2c(c1)N(Cc1ccccc1)CCS2	x	10.6%[46.1 µM]	16.0	3.4%[46.1 µM]	-10.6%
CCOC(=O)c1cnc2c3c(noc13)CCC2	x	x	-101.4*	x	x
CCn1c2ccccc2c2cc(NC(=O)C(=O)N3CCOCC3)ccc21	11.2µM*	u	48.4	6.3%	53.0%
CC(=O)Nc1ccc(N=c2cc([N+](=O)[O-])cc(Cl)n2O)cc1	10µM*	u	-85.0*	u	0.3%
CC(C)Cn1c(N)c(C(=O)COC(=O)c2cc(F)cc(F)c2)c(=O)n(C)c1=O	-27.8%	x	-26.6	x	-21.7%
CCN(CC)S(=O)(=O)c1cccc(-c2nnc(SCC(=O)c3cc(C)n(C4CC4)c3C)o2)c1	-11.8%	u	-34.0	u	-12.0%
COCC(=O)NC1CC2CCC(C1)N2C(=S)Nc1ccccc1C(=O)OC (configuration not stated)	3.5%	-1.7%[46.1 µM]	-82.8*	-24.9%	-11.1%
COc1ccc(CNCC(O)(c2ccccc2)c2ccc(F)cc2)cc1OC (configuration not stated)	10µM*	2.82µM*	u	u	u
CN1c2ccccc2C2(C)CCCC3=Cc4cccc([N+](=O)[O-])c4OC312 (configuration not stated)	7.3%	-2.4%	u	6.5%	u
O=c1cc(CSc2ccc(Cl)cc2)nc(-c2ccccn2)[nH]1	u	x	-61.1*	x	u
COC(=O)C1=C(CS(=O)(=O)c2ccccc2)NC(=O)NC1c1ccc(O)cc1 (configuration not stated)	12.0%	x	-9.1	x	-5.0%
Cc1sc(NC(=O)c2ccco2)c(CN2CCC(C)CC2)c1C	u	u	-19.7	-24.5%	-27.8%
O=C(NCC1Cc2cccc(-c3cncnc3)c2O1)C1CC1 (configuration not stated)	x	x	x	x	-14.0%
Fc1cccc(-c2nnn3c2nc(NCCc2ccccc2)c2ccccc23)c1	x	1.2%[46.1 µM]	59.5	10.6%[46.1 µM]	7.6%
O=C(Nc1nc(=S)ss1)c1ccc(Cl)cc1Cl	7.9%	u	73.9	-1.0%	-10.5%
CCCCS/C(=C(/C#N)C(N)=O)c1cc2c([nH]1)CCCC2	-30.8%	-22.9%	-63.2*	-19.5%	-21.2%
Cc1ccc(C)c(OCC(=O)Nc2ccc(N3CCOCC3)cc2N2CCOCC2)c1	2.4%	u	-15.6	-4.2%	-18.5%
COc1ccc(CCNC(=O)c2ccc3c(c2)N(Cc2ccccc2)CCS3)cc1OC	10µM*	u	0.0	u	u
Cc1cc(C(=O)CSc2nc(N)cc(N)n2)c(C)n1CC1CCCO1 (configuration not stated)	-23.8%	4.5%[46.1 µM]	-24.9	9.5%[46.1 µM]	-0.7%
Nc1ccc(N=Nc2ccccc2)c2cccnc12	2.51µM*	x	388.9	x	37.1%
COc1ccccc1Nc1ccc(C(=O)O)cc1[N+](=O)[O-]	2.8%	6.5%[46.1 µM]	0.0	5.5%[46.1 µM]	9.5%
O=C(C1=C[C@@H](c2ccc(C(F)(F)F)cc2)C[C@@H](OCc2ccc(CO)cc2)O1)N1CCN(Cc2ccc3c(c2)OCO3)CC1	u	x	5.0	x	u
CCCn1c(C)cc(C(=O)COC(=O)c2cc(S(=O)(=O)NCC(C)C)c(Cl)cc2Cl)c1C	10µM*	-14.7%	-6.8	u	26.4%
CCOc1ccccc1NC(=O)c1ccccc1NC(=O)c1ccco1	-20.7%	-0.6%[46.1 µM]	24.1	-22.1%	-3.4%
O=C1CC(c2ccc(F)cc2)CC2=C1C=Nc1ccccc1N2 (configuration not stated)	-19.6%	u	-31.1	x	u
O=C(NCc1ccco1)c1ccc2c(c1)N(Cc1ccccc1F)C(=O)c1ccccc1S2=O (configuration not stated)	x	-3.3%[46.1 µM]	-13.4	-9.6%[46.1 µM]	-22.3%
